outcome, AC50 and fold change data for 22 compounds are collected here from PubChem BioAssay.

Several values for one entry are separate records, joined by “and”; a condition that tells them apart may be missing. Equal values may be shown once. Inconclusive results are not listed. Activity calls are given as the source filed them.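 Rule for the calls, unless noted: active = compounds whose cell count with miR-34 switched on is under 0.7 times the count with it off; inactive = the rest.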

One assay is described as follows: viability loss in pontine glioma line – cell-based, SU-DIPG-XXV, MIPE5.0, CellTiter-Glo, qHTS, dose response (AID 1347065; cut-off not given, nearly all actives have AC50 up to about 26 µM;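 note: cells exposed to compound for 48 hours before ATP readout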). The note with it: CellTiter-Glo ATP luminescence.
With `COCCCOc1ccnc(CS(=O)c2nc3ccccc3[nH]2)c1C` (stereo unspecified), the call was inactive.

`Cc1ccc(-n2nc(C(C)(C)C)cc2NC(=O)Nc2ccc(OCCN3CCOCC3)c3ccccc23)cc1`: the outcome was inactive.

Regarding `CCCC(CCC)C(=O)O`, the compound was called inactive.

With `CC(C)(C)NCC(O)c1ccc(O)c(CO)c1` (stereo unspecified), the compound was classed as inactive.

Take `NC(=O)c1cccnc1`: the result was inactive.

As for `CC(C(=O)O)c1cccc(C(=O)c2ccccc2)c1` (stereo unspecified), the compound was called inactive.

For the compound `CN1CCN(C2=Nc3cc(Cl)ccc3Nc3ccccc32)CC1`, the AC50 – broadly, the concentration giving half of the maximal activity seen – is 13.2 µM (active).

A short description of the next assay: SU-DIPG-VI glioma cell viability, MIPE4.0 library, CellTiter-Glo luminescence, qHTS (AID 1347066; cut-off not given, nearly all actives have AC50 up to about 30 µM;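 note: cells exposed to compound for 48 hours before readout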). Particulars: CellTiter-Glo ATP luminescence. (In general: ATP-based viability assays read luminescence as a measure of living cells.)
For the compound `COCCCOc1ccnc(CS(=O)c2nc3ccccc3[nH]2)c1C` (stereo unspecified), the compound was classed as inactive.

Regarding `N=c1nc(N2CCCCC2)cc(N)n1O`, the compound was called inactive.

`Cc1ccc(-n2nc(C(C)(C)C)cc2NC(=O)Nc2ccc(OCCN3CCOCC3)c3ccccc23)cc1`: the result was inactive.

For `CCn1cc(C(=O)O)c(=O)c2ccc(C)nc21`, the call was inactive.

With `CCCC(CCC)C(=O)O`, the result was inactive.

Consider `O=C(CCCN1CCC(O)(c2ccc(Cl)cc2)CC1)c1ccc(F)cc1`, for which the outcome was inactive.

In the case of `CC(C)(C)NCC(O)c1ccc(O)c(CO)c1` (stereo unspecified), the compound was called inactive.

On to `CCN(CC)CCOc1ccc(Cc2ccccc2)cc1`, for which the outcome was inactive.

Take `COc1ccc2cc([C@H](C)C(=O)O)ccc2c1`: the compound was classed as inactive.

`COc1c2occc2cc2ccc(=O)oc12`: the outcome was inactive.

Turning to `NC(=O)c1cccnc1`, the compound was classed as inactive.

For `CC(C(=O)O)c1cccc(C(=O)c2ccccc2)c1` (stereo unspecified), the call was inactive.

Regarding `CN1CCN(C2=Nc3cc(Cl)ccc3Nc3ccccc32)CC1`, the call was inactive.

The nature of a further assay: JHH-DIPG-1 glioma cell viability, MIPE5.0 library, CellTiter-Glo luminescence, qHTS (AID 1347067; cut-off not given, nearly all actives have AC50 up to about 26 µM;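 note: cells exposed to compound for 48 hours before readout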). The note with it: JHH-DIPG-1 glioma viability, CellTiter-Glo ATP luminescence.
As to `Cc1ccc(-n2nc(C(C)(C)C)cc2NC(=O)Nc2ccc(OCCN3CCOCC3)c3ccccc23)cc1`, the call was inactive.

On to `CN(C)C(=O)C(CCN1CCC(O)(c2ccc(Cl)cc2)CC1)(c1ccccc1)c1ccccc1`, for which the result was inactive.

In the case of `CCCC(CCC)C(=O)O`, the compound was called inactive.

With `CC(C)(C)NCC(O)c1ccc(O)c(CO)c1` (stereo unspecified), the outcome was inactive.

As to `CCN(CC)CCOc1ccc(Cc2ccccc2)cc1`, the compound was called inactive.

Turning to `COc1ccc2cc([C@H](C)C(=O)O)ccc2c1`, the compound was called inactive.

As to `COc1c2occc2cc2ccc(=O)oc12`, the compound was called inactive.

As for `NC(=O)c1cccnc1`, the compound was classed as inactive.

With `CC(C)OC(=O)C(C)(C)Oc1ccc(C(=O)c2ccc(Cl)cc2)cc1`, the call was inactive.

Take `CC(C(=O)O)c1cccc(C(=O)c2ccccc2)c1` (stereo unspecified): the result was inactive.

The nature of another assay: SU-DIPG-XXV glioma cell viability, MIPE5.0 library, qHTS (AID 1347068; cut-off not given, nearly all actives have IC50 up to about 30 µM).
Conditions: not given
A general note: qHTS replaces the single test concentration by a dilution series.
In the case of `COCCCOc1ccnc(CS(=O)c2nc3ccccc3[nH]2)c1C` (stereo unspecified), the result was inactive.

For the compound `Cc1ccc(-n2nc(C(C)(C)C)cc2NC(=O)Nc2ccc(OCCN3CCOCC3)c3ccccc23)cc1`, the call was inactive.

As for `CN(C)C(=O)C(CCN1CCC(O)(c2ccc(Cl)cc2)CC1)(c1ccccc1)c1ccccc1`, the compound was classed as inactive.

`CCCC(CCC)C(=O)O`: the result was inactive.

With `CC(C)(C)NCC(O)c1ccc(O)c(CO)c1` (stereo unspecified), the compound was classed as inactive.

`CCN(CC)CCOc1ccc(Cc2ccccc2)cc1`: the compound was called inactive.

With `COc1ccc2cc([C@H](C)C(=O)O)ccc2c1`, the compound was called inactive.

For `COc1c2occc2cc2ccc(=O)oc12`, the compound was called inactive.

Regarding `NC(=O)c1cccnc1`, the compound was classed as inactive.

Take `CC(C)OC(=O)C(C)(C)Oc1ccc(C(=O)c2ccc(Cl)cc2)cc1`: the compound was called inactive.

Turning to `CN1CCN(C2=Nc3cc(Cl)ccc3Nc3ccccc32)CC1`, the compound was called inactive.

A short description of a further assay: sensitizers of A549 cells to miR-34 induction, primary screen, imaging, A549 dox-inducible miR-34, nuclei and caspase counts (AID 1347080). Particulars: A549 miR-34 inducible, Hoechst nuclei count, 48 h; stronger effect = lower value; cell number ratio, induced over uninduced.
Regarding `COCCCOc1ccnc(CS(=O)c2nc3ccccc3[nH]2)c1C` (stereo unspecified), the fold change is 0.932 (inactive) and 0.863 (inactive).

For the compound `Cc1ccc(-n2nc(C(C)(C)C)cc2NC(=O)Nc2ccc(OCCN3CCOCC3)c3ccccc23)cc1`, the fold change was 0.925 (inactive).

Take `COc1ccccc1N1CCN(CCCCNC(=O)c2ccc(-c3ccc(C(C)=O)cc3)cc2)CC1`: the fold change is 0.929 (inactive).

As to `O=C1CN(/N=C/c2ccc([N+](=O)[O-])o2)C(=O)N1`, the fold change is 0.928 (inactive) and 0.958 (inactive).

Consider `C[C@@H](C1=C(CCN(C)C)Cc2ccccc21)c1ccccn1`, for which the fold change was 0.916 (inactive).

For the compound `COc1ccc2c(c1)C(=O)N(CCc1ccc(S(=O)(=O)NC(=O)NC3CCCCC3)cc1)C(=O)C2(C)C`, the fold change is 0.971 (inactive) and 0.893 (inactive).

For `CCN(CC)CCOc1ccc(Cc2ccccc2)cc1`, the fold change was 0.97 (inactive).

Regarding `CN/C(=C\[N+](=O)[O-])NCCSCc1ccc(CN(C)C)o1`, the fold change was 0.934 (inactive) and 0.989 (inactive) and 0.926 (inactive).

Turning to `CN1C(=O)CC[C@H]1c1cccnc1`, the fold change was 1 (inactive) and 0.929 (inactive) and 0.864 (inactive).

In the case of `Oc1ccc(O)cc1`, the fold change is 0.97 (inactive) and 0.922 (inactive).

Still in this assay, the particulars now being: A549 miR-34 inducible, Hoechst nuclei count, 48 h; measured here: relative caspase fold change +Dox/-Dox.
For the compound `COCCCOc1ccnc(CS(=O)c2nc3ccccc3[nH]2)c1C` (stereo unspecified), the fold change was 1.16 and 3.79.

For `Cc1ccc(-n2nc(C(C)(C)C)cc2NC(=O)Nc2ccc(OCCN3CCOCC3)c3ccccc23)cc1`, the fold change was 0.866.

`COc1ccccc1N1CCN(CCCCNC(=O)c2ccc(-c3ccc(C(C)=O)cc3)cc2)CC1`: the fold change was 0.93.

As to `O=C1CN(/N=C/c2ccc([N+](=O)[O-])o2)C(=O)N1`, the fold change was 1.23 and 1.67.

Take `C[C@@H](C1=C(CCN(C)C)Cc2ccccc21)c1ccccn1`: the fold change was determined as 0.633.

As to `COc1ccc2c(c1)C(=O)N(CCc1ccc(S(=O)(=O)NC(=O)NC3CCCCC3)cc1)C(=O)C2(C)C`, the fold change was 0.765 and 0.69.

Take `CCN(CC)CCOc1ccc(Cc2ccccc2)cc1`: the fold change was determined as 0.737.

Consider `CN/C(=C\[N+](=O)[O-])NCCSCc1ccc(CN(C)C)o1`, for which the fold change is 0.757 and 2.23 and 4.08.

For the compound `CN1C(=O)CC[C@H]1c1cccnc1`, the fold change is 1.81 and 1.06 and 0.497.

As to `Oc1ccc(O)cc1`, the fold change was 0.837 and 1.69.
